# Experimental data: article PMC4552634, “A New Set of Chemical Starting Points with Plasmodium falciparum Transmission-Blocking Potential for Antimalarial Drug Discovery” (PLoS ONE, 2015)
# Among all 13,000 compounds or so, about 3,200 (25%) showed an effect of 50% or more. The list shows a part of the results.
# Test system: P. falciparum stage V gametocytes
# Parameters: BacTiter-Glo ATP luminescence viability of purified stage V gametocytes in 384-well plates, per cent inhibition versus DMSO
# Conditions: 48 h, 5 µM; inhibitor
row,Structure (SMILES),% Inhibition [%]
1,FC(F)(F)c1cccnc1N1CCC(Nc2nc3ccc(Cl)cc3[nH]2)CC1 [TCMDC-135644],-32.98
2,Cc1[nH]c(C)c(-c2ccc(-c3ccc(C(F)(F)F)cc3C(F)(F)F)nc2)c(=O)c1Br [TCMDC-136013],70.39
3,O=C(NC1CCCCC1)N(Cc1ccccc1-c1ccc(CNCCc2ccccc2)cc1)C1CCN(Cc2ccccc2)CC1 [TCMDC-140625],106.9
4,CN1CCC(COC(=O)C(O)(c2ccccc2)c2ccccc2)C1 (stereo not drawn) [TCMDC-131375],2.294
5,CCc1cn2c3c(cc(C(=O)N[C@@H](Cc4cccc(F)c4)[C@H](O)CNC4CC4)cc13)N(C)S(=O)(=O)CC2 [TCMDC-135651],-23.22
6,CS(=O)(=O)NCCCNCc1cccc(-c2ccc(-c3nc4cc(C(F)(F)F)ccc4[nH]3)s2)c1.O=C(O)C(F)(F)F [TCMDC-133083],-25.93
7,CN(c1cc(NC(=O)c2cccs2)ccn1)C1CCN(Cc2cccc(C#N)c2)CC1 [TCMDC-134970],39.85
8,CNCCCNc1ccnc2cc(Cl)ccc12 [TCMDC-125233],36.92
9,CN(CCCNCc1cccc2ccccc12)CCCNCc1cccc2ccccc12 [TCMDC-137905],108.9
10,COc1ccc2nccc(N3CCCN(CCNCc4ccc5c(n4)NC(=O)CS5)CC3)c2n1 [TCMDC-134640],33.98
11,O=c1cc(NCCCCNCc2ccc(Br)c(Br)c2)[nH]c2ccccc12 [TCMDC-139308],-72.79
12,COc1ccc2c(c1)c(C1CCN(CCCCNC(=O)c3ccc(-c4ccc(C(F)(F)F)cc4)cc3)CC1)cn2C(C)C [TCMDC-138801],16.06
13,CCC1N=C(N)N=C(N)N1OCc1ccc(Cl)c(Cl)c1 (stereo not shown) [TCMDC-131593],19.76
14,COc1ccc2c(OC)c(CNCCCCCCNCc3ccc4cc(OC)ccc4c3OC)ccc2c1 [TCMDC-137953],105.9
15,Cc1cc(OCCCN2CCC(NS(=O)(=O)c3cccc(Br)c3)CC2)c2ccccc2n1 [TCMDC-136279],-49.51
16,COc1cc(OC)cc(C(=O)Nc2ccc(Nc3nc(C)cc(N(C)C)n3)cc2)c1 [TCMDC-124726],23.32
17,CNC(=O)c1ccc(/C=C/C(=O)N2CCc3ccc(-c4ccccc4)cc3C2c2cccc(C(F)(F)F)c2)cc1 (stereo not shown) [TCMDC-138253],-22.09
18,O=C1Nc2cccc3c2C1(CCCN1CCC(c2c[nH]c4cc(C(F)(F)F)ccc24)CC1)CCC3 (stereo not shown) [TCMDC-140464],106.4
19,N#Cc1ccc(N2CCN(Cc3cccc(-c4cccc(-c5nc6cc(C(F)(F)F)ccc6[nH]5)c4)c3)CC2)nc1.O=C(O)C(F)(F)F [TCMDC-133117],-5.62
20,COc1ccc(-c2ccc(NC(=O)c3ccc(Cl)cc3)cc2)cc1CN(C)CCO [TCMDC-132513],86.93

row,Structure (SMILES),% Inhibition [%]
1,CCCCN(C)CC#Cc1ccc(-c2ccc3[nH]c(C)c(Br)c(=O)c3c2)cn1 [TCMDC-136285],11.41
2,CN(C)CCCSc1ccccc1NC(=O)C=Cc1ccccc1 [TCMDC-125843],7.207
3,COc1cc(F)c2ncc(Cl)c(CCN3CCC(NCc4ccc5c(c4)OCCO5)CC3)c2c1 [TCMDC-135624],2.949
4,Cc1cccc2[nH]c(-c3ccc(-c4ccc(NC(=O)CN5CCN(C)CC5)cc4)cc3)nc12 [TCMDC-136975],64.7
5,CCC(C)c1cnc2nc(N)nc(N)c2c1C (stereo not shown) [TCMDC-137718],7.013
6,CC1CN(Cc2ccc(-c3ccc(-c4nc5ccc(F)cc5[nH]4)s3)cc2)CC(C)O1 (stereo not shown) [TCMDC-133819],9.471
7,CCc1c(CCNCCCCCCNCCc2ccc(OC)cc2)ccc(OC)c1OC [TCMDC-132050],110.1
8,CCCCCCCC1=NN2C(=N)C(=Cc3cc(Br)c(OCc4ccc(F)cc4)c(OCC)c3)C(=O)N=C2S1 [TCMDC-124035],8.522
9,O=C(C=Cc1cccc(F)c1)NC1CCC(CCN2CCc3ccc(-c4cnccn4)cc3CC2)CC1 (stereo not shown) [TCMDC-140326],-57.13
10,O=C(Cn1c(CCc2cccc(F)c2F)cc(=O)c2cccnc21)N(CCn1ccnc1)Cc1ccc(-c2ccc(C(F)(F)F)cc2)cc1 [TCMDC-141474],11.29
11,COc1ccc(NC(=O)c2cc(-c3ccc(NC(C)=O)cc3)cnc2N)cc1 [TCMDC-135658],32
12,O=S(=O)(c1ccc(OCc2ccc(Cl)cc2)cc1)c1cc2c(cc1OCc1ccccc1)CCN(CC1CC1)CC2 [TCMDC-134410],0.8378
13,COCCNCc1cccc(-c2ccc3c(Nc4ccc(F)cc4Cl)ccnc3c2)c1 [TCMDC-138415],42.47
14,Cc1c(Cl)ccc2c(C(=O)Nc3ccncc3)cc(-c3cccnc3)nc12 [TCMDC-125224],6.226
15,O=C(Nc1cc(F)cc(F)c1)NC1CCN(CCCCCNC(=O)C2CC2c2ccc(Cl)c(Cl)c2)CC1 (stereo not drawn) [TCMDC-136252],75.57
16,CCCOc1ccc(C(F)(F)F)cc1NC(=O)c1nc2nc(C)cc(C)n2n1 [TCMDC-125466],-88.48
17,Brc1ccc(Nc2ccnc3cc(-c4nccs4)ccc23)cc1Oc1ccnc2cc(-c3nccs3)ccc12 [TCMDC-138299],0.7997
18,O=C(NCCN1CCCCC1)c1cc2cc(-c3ccccc3)ccc2n1S(=O)(=O)c1ccccc1 [TCMDC-139102],37.88
19,CCN(CC)/C(=N/C(=N)NCc1ccc(Cl)cc1Cl)NCCCCCCN/C(=N\C(=N)NCc1ccc(Cl)cc1Cl)N(CC)CC [TCMDC-131819],120
20,CC1(C)N=C(N)N=C(N)N1c1ccc(Br)cc1 [TCMDC-123959],18.18
